Reference: PubChem BioAssay AID2732 (Emory University Molecular Libraries Screening Center, 2010)
Screen size: about 220,000 compounds; about 8,200 (3.7%) were called active.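 How the source made its calls: active means compounds that reduced the stress-induced luciferase reporter signal by more than about 70% of percent inhibition (limit read from the data); inactive means the rest.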 Many of the other results were omitted from the sample, so actives are more common in it than they were.

Test: inhibitors of CHOP promoter induction, primary screen, cell-based, unfolded protein response, luciferase reporter (AID 2732);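 further: 0% = tunicamycin plus vehicle and 100% = wells without tunicamycin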
Details: CHO-K1 CHOP-promoter luciferase, tunicamycin-induced, 15-18 h; at 10 µM; hits give high values

Structure (SMILES)	inhibition
COc1cc(NC(=O)Nc2ccc(C)cc2)cc([N+](=O)[O-])c1	71.2% (active)
O=C(Nc1ccc(Cl)cc1)/C(=C1\CCCN1)[N+](=O)[O-]	-6.93% (inactive)
Cc1c(C(=O)Nc2cccc(Cl)c2)cn2c(nc3ccccc32)c1C#N	104% (active)
O=C(Cc1ccccc1)N1N=C(c2ccncc2)CC1(O)C(F)(F)F (stereo unspecified)	4.37% (inactive)
O=C(O)C#Cc1cccc2ccccc12	-1.61% (inactive)
O=C(CN1CCN(Cc2ccccc2)CC1)NC(c1ccccc1)c1ccccc1	-8.53% (inactive)
N/C(=N\OC(=O)CCCC(=O)O)c1ncc(C(F)(F)F)cc1Cl	6.09% (inactive)
C=CCSC(CC)(CC)C(N)=O	4.32% (inactive)
O=C(NCCCN1CCOCC1)c1ccc([N+](=O)[O-])cc1[N+](=O)[O-]	-3.24% (inactive)
C=CC[n+]1c(-c2ccc(C)cc2)csc1NNC(=O)Nc1ccccc1	75.9% (active)
COc1ccc(NC(=O)c2cn(-c3ccccc3)nc2SC)cc1	14.6% (inactive)
CCOC(=O)C1(S(=O)(=O)c2ccccc2)CCN(Cc2ccccc2)CC1	-6.62% (inactive)
CCOC(=O)c1c(-c2cccc(N)c2)cn2ccccc12	20% (inactive)
O=C(CSc1nc(-c2ccco2)cc(C(F)(F)F)n1)NCc1cccs1	30.9% (inactive)
CCCCc1nc(NCCN)c(C#N)c2c1CSC(C)(C)C2	101% (active)
CCOC(=O)C1=NN(c2ccc(Cl)cc2)/C(=C/C2=NCCc3cc(OC)c(OC)cc32)S1	-5.16% (inactive)
CC1(C)CC(=O)C=C(Nc2ccccc2)C1	5.42% (inactive)
CC1=NNC(=O)C1CCC(=O)N/N=C(\C)c1ccc(Cl)cc1 (stereo unspecified)	5.21% (inactive)
Cc1ccc(-n2ncc3c(=O)[nH]cnc32)c(C)c1	31.6% (inactive)
CCOC(=O)c1sc2nc(C)[nH]c(=O)c2c1C	3.38% (inactive)
CCOC(=O)c1cc(C)nc(S(C)(=O)=O)c1C#N	-90.6% (inactive)
Cc1ccc(NC(=O)c2c(NC(=O)CCC(=O)O)sc3c2CCCCC3)cc1	5.76% (inactive)
COc1ccc(N=Nc2ccc(O)c(P(=O)(c3ccccc3)c3ccccc3)c2)cc1	2.83% (inactive)
COc1ccc2nc(NC(=O)NC3CCCCC3)sc2c1	26.1% (inactive)

Structure (SMILES)	inhibition
O=C(Cc1cccc2ccccc12)NNC(=O)Nc1ccc(Cl)cc1	13.2% (inactive)
CC1(C)COC(c2cccn2Cc2ccccc2Cl)=N1	71.8% (active)
COc1ccc(NC(=O)C2=C(C)NC(=O)NC2c2ccccc2[N+](=O)[O-])cc1 (stereo unspecified)	-5.78% (inactive)
COc1ccc(CCN2C(=O)N(c3ccc(OC)cc3)C(=O)C2CC(=O)Nc2ccc(OC)cc2)cc1 (stereo unspecified)	-32.7% (inactive)
CCN(CC)CCn1cnc2c1c(=O)n(CCOC(=O)c1cc(OC)c(OC)c(OC)c1)c(=O)n2C	-3.64% (inactive)
O=c1c(-c2ccccc2)coc2cc(O)ccc12	15.5% (inactive)
Cc1noc(C)c1C(=O)OCC(=O)N1CCN(S(=O)(=O)c2ccc3ccccc3c2)CC1	4.18% (inactive)
CCOC(=O)N1CCN(c2c(NCCN3CCN(c4ccccc4F)CC3)c(=O)c2=O)CC1	18.8% (inactive)
NCCCCCC(=O)N/N=C/c1ccc2nccnc2c1	16.6% (inactive)
CC(NC(=O)C(=O)Nc1nccs1)c1ccccc1 (stereo unspecified)	24.1% (inactive)
Cc1ccc(NC(=O)Nc2cccc(C(F)(F)F)c2)nc1	-25.1% (inactive)
O=c1c2cc(-c3ccccc3)sc2nc2n1N=C(c1cccs1)CS2	-4.25% (inactive)
CCCCCCCCCCCCC(NC(C)=O)(C(=O)OCC)C(=O)OCC	28.6% (inactive)
O=C(Nc1ccc(Cl)cn1)Nc1cccs1	38.9% (inactive)
Cc1nc2ccccc2cc1OCc1ccc(F)cc1	74.8% (active)
CCN(CC)C(=O)Oc1ccc(Br)cc1C(=O)Nc1ccc(F)c(Cl)c1	-9.25% (inactive)
COc1ccc(/C=C/C(=O)Nc2ccc(C)cc2)cc1S(=O)(=O)N1CCOCC1	-1.01% (inactive)
O=C(NN1C(=O)C2CCCCC2C1=O)c1ccco1 (stereo unspecified)	6.45% (inactive)
Cc1noc(C)c1/C=N/Nc1ccc2ccccc2n1	16.5% (inactive)
COc1ccc(Cl)cc1C(=O)NNC(=O)c1nc2nc(C)cc(C)n2n1	11.4% (inactive)
CS/C(=C\C(=O)c1ccco1)Nc1ccccc1Cl	1.24% (inactive)
CCOc1ccccc1C1C(C(=O)OC)=CN(C)C=C1C(=O)OC	2.4% (inactive)
C=C(C)COc1ccc(-c2nc(N)ncc2-c2ccccc2OC)c(O)c1	7.39% (inactive)
O=C(NCCc1ccccn1)c1cccnc1Oc1ccc(Cl)cc1	18.1% (inactive)

Structure (SMILES)	inhibition
Cc1cccc(NC(=S)NC(=O)c2ccc(Br)o2)c1	-36.1% (inactive)
O=C(O)C1CCN(C(=O)c2cc(F)cc3c2OCOC3)CC1	12.2% (inactive)
Cn1cc(/C=C/c2nc3ccccc3c(=O)n2-c2cccc([N+](=O)[O-])c2)c2ccccc21	86% (active)
CC(C)C(=O)N1CCN(c2nc(-c3ccccc3)c3c(c2C#N)CC(C)(C)OC3)CC1	26.8% (inactive)
CC1CN(c2nc(Nc3ccccc3)nc(N)c2[N+](=O)[O-])CC(C)O1 (stereo unspecified)	9.58% (inactive)
O=C(NC1C2CC3CC(C2)CC1C3)c1ccc(N2CCNCC2)c([N+](=O)[O-])c1 (stereo unspecified)	-22.1% (inactive)
CC(C)(C)c1nc(NCC2CCCO2)c2nnn(Cc3ccccc3)c2n1 (stereo unspecified)	71.1% (active)
Clc1ccccc1CSc1nnc(-c2ccco2)c(-c2ccco2)n1	71.2% (active)
Cc1cnc(NC(=O)Cn2cnc3c2c(=O)n(C)c(=O)n3C)s1	-10.1% (inactive)
CC(=O)N(OCc1ccc(OC(C)C)c(Cl)c1)C(C)=O	-4.06% (inactive)
COc1ccc(N(Cc2ccccc2)S(=O)(=O)c2cccc(C(=O)O)c2)cc1	3.03% (inactive)
CSc1n[nH]c(=S)n1N	0.04% (inactive)
S=C(NNC(=S)NC1CC2C=CC1C2)NC1CC2C=CC1C2 (stereo unspecified)	9.31% (inactive)
Nc1nc(CC(=O)CSc2ccc(Cl)cc2)nc(Nc2ccc(F)cc2)n1	81.9% (active)
Cc1nc(-c2ccc(Cl)cc2)sc1C1(C)CC(c2ccccc2F)=NO1 (stereo unspecified)	-3.45% (inactive)
Cc1cc(=O)oc2cc(OCCC[n+]3ccccc3)ccc12	3.91% (inactive)
O=C(O)c1ccc(/C=N/Nc2nc(N3CCCCC3)nc(N3CCCCC3)n2)cc1	5.9% (inactive)
CC(C)C[C@H](CO)Nc1nc(N(C)c2cccc(Cl)c2)c2ncn(C(C)C)c2n1	21.8% (inactive)
CCOC(=O)COc1ccc([N+](=O)[O-])cc1	3.34% (inactive)
CCCc1nc(N2CCN(C)CC2)c2sc(=S)n(-c3ccccc3)c2n1	74.7% (active)
CCc1ccccc1NC(=O)c1cccs1	39.1% (inactive)
C=CCN(CC=C)S(=O)(=O)c1ccc(C(=O)Nc2nc3c(s2)CCc2ccccc2-3)cc1	71% (active)
CCOC(=O)/C(C#N)=C/c1ccc(OCC(=O)Nc2ccccc2)c(OC)c1	77.3% (active)
Cc1ccc(-c2csc(SCC(=O)Nc3cc(C)on3)n2)cc1	32.5% (inactive)

Structure (SMILES)	inhibition
CCOC(=O)c1ccc(NC(=O)Cn2cnc3cc(C)c(C)cc32)cc1	55.6% (inactive)
O=C(NC(=S)Nc1ccc2oc(=O)ccc2c1)c1ccc(-c2cccc(Cl)c2Cl)o1	80.2% (active)
C=CCOc1ccc(/C=C2\SC(=S)N(CCC(=O)O)C2=O)cc1	88% (active)
Cc1nc2ccccc2cc1O	-6.19% (inactive)
c1ccc(CC2CCN(c3nc4ccccc4n4cnnc34)CC2)cc1	76.1% (active)
FC(F)(F)c1nnc2ccc(N3CCN(c4ccccc4)CC3)nn12	49.9% (inactive)
O=S(=O)(c1ccc(NC(=S)NN=C(C2CC2)C2CC2)cc1)N1CCOCC1	-4.48% (inactive)
Cc1cc(C(=O)Cn2cnc3cc([N+](=O)[O-])ccc3c2=O)c(C)n1CC1CCCO1 (stereo unspecified)	-28% (inactive)
O=C(CCN1C(=O)c2ccccc2C1=O)NCCCn1ccnc1	-1.9% (inactive)
Nc1nnc(SCC(=O)NC2CCCc3ccccc32)s1 (stereo unspecified)	12.6% (inactive)
O=c1c(/C=N/O)coc2ccc(Cl)cc12	3.04% (inactive)
O=[N+]([O-])c1cc(Br)c(O)c(/C=N/Nc2nc3ccccc3s2)c1	17.5% (inactive)
O=C(CC(O)(C(F)(F)F)C(F)(F)F)Nc1ccc(Cl)c(Cl)c1	86% (active)
NC(=O)c1c(NC(=O)CSc2nc(N)cc(=O)[nH]2)sc2c1CCCC2	15.3% (inactive)
CCOC(=O)c1c(NC(=O)NC(C)(C)C)sc2c1CCN(C)C2	16.3% (inactive)
O=C(Nc1ccccc1C(=O)N1CCOCC1)c1ccc(CSc2ccccc2)cc1	-8.2% (inactive)
CC(C)(C)c1ccc(CCC2OCC(CN3CCOCC3)O2)cc1 (stereo unspecified)	3.73% (inactive)
O=C(CSc1nnc(Nc2ccccc2)s1)Nc1cccnc1Cl	-4.1% (inactive)
O=c1[nH]nc(SCCS(=O)(=O)c2ccc(F)cc2)n1-c1ccccc1C(F)(F)F	10.5% (inactive)
Cc1ccc(SCc2c(C(=O)N/N=C/C3CC=CCC3)nnn2-c2nonc2N)cc1 (stereo unspecified)	36.4% (inactive)
CC(C)(C)CN1C(=O)C(=O)NC[C@H]1Cc1cccc2ccccc12	16.9% (inactive)
O=C(NCc1cccnc1)C(=O)Nc1nc(-c2ccccc2)cs1	16.9% (inactive)
COc1ccc(CS(=O)/C(Cl)=C(/Cl)C(=O)Nc2ccc(OC)nc2)cc1 (stereo unspecified)	107% (active)
O=[N+]([O-])/C=C1\CCCCCN1	-14.7% (inactive)
